In PubChem BioAssay:
The source made the active and inactive calls.

Key:
Albumin (Bos taurus) = Albumin (Bos taurus) (UniProt P02769); test: bovine serum albumin binders on microarray, profiling panel, artefact control for SMM control protein annotation, biochemical, small-molecule microarray, Alexa647 label, 635/667 nm fluorescence (AID 1118); details: BSA-A647 binding, fluorescence 635 nm, higher = more signal;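 also: score merges 667 nm emission intensity and signal-to-noise per printed compound spot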
Chain of Albumin (Bos taurus) (P02769 whole entry, looked up): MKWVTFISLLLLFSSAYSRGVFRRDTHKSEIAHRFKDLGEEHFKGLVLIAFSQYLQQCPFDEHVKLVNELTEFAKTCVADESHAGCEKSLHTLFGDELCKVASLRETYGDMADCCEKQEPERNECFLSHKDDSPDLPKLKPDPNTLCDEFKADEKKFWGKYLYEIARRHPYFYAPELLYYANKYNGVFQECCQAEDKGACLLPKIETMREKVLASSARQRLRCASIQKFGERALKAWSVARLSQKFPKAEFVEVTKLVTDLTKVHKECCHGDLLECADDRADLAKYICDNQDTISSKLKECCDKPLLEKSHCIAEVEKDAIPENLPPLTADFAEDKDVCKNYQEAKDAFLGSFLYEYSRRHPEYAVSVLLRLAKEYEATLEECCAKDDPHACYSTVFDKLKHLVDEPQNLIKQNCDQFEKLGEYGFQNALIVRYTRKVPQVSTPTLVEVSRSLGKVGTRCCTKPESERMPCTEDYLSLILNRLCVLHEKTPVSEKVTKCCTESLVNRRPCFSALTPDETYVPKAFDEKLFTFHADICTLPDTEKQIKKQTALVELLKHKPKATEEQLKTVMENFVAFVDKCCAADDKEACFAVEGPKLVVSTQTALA

[1] = small-molecule microarray binders of probe aXIP, primary screen, biochemical, NeuroSMM set, 635/667 nm fluorescence (AID 1119); details: higher = more signal, called active from +8 up or from −8 down;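 also: probe is the protein aXip251-270 applied at 1 µg/mL to compound-printed slides; binding of probe to printed compounds measured as 667 nm fluorescence plus signal to noise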
[2] = small-molecule binders of probe aNOTCH3, primary screen, biochemical, small-molecule microarray, 635/667 nm fluorescence (AID 1120); details: higher = more signal;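 also: probe is a biotin-tagged antibody raised against NOTCH3 rather than NOTCH3 protein; score merges spot fluorescence near 667 nm with spot signal to noise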
[3] = small-molecule binders of probe aNOTCH2, primary screen, biochemical, small-molecule microarray, 635/667 nm fluorescence (AID 1121); details: higher = more signal;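 also: score merges feature fluorescence read at 667 nm with its signal to noise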
[4] = target: Carbonic anhydrase 2 (Homo sapiens) (UniProt P00918); test: CAII small-molecule binders, profiling panel, biochemical, small-molecule microarray, Alexa647-labelled CAII (AID 1122); details: CAII-A647 binding fluorescence, higher = more signal
[5] = COS7 lysate on small-molecule microarray, probe aHis, 635 nm (AID 1123); details: COS7 cell lysate, fluorescence, higher = more signal;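 also: z-score combines 667nm fluorescence intensity with signal-to-noise per printed compound spot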
[6] = compound binding in COS7 lysate, probe aLAP1, primary screen, cell lysate, small-molecule microarray (AID 1124); details: probe aLAP1, fluorescence, higher = more signal;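 also: lysate comes from COS7 cells expressing LAP1 and is applied at 0.3 µg/mL; score merges spot fluorescence near 667 nm with signal-to-noise over triplicate slides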
Sam68 (KHDRBS1) = test: Sam68 small-molecule binders, primary screen, biochemical, small-molecule microarray, 635 nm fluorescence (AID 1125); details: small-molecule microarray binding, higher = more signal;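 also: score merges 667 nm channel intensity with signal to noise over triplicate slides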
[7] = system: Chordin-like protein 2 (CHRDL2); test: CHRDL2 small-molecule binders, primary screen, biochemical, small-molecule microarray, 635 nm fluorescence (AID 1126); details: small-molecule microarray binding, fluorescence 635 nm; higher = more signal;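 also: printed compound slides probed with Chrdl2 protein at 4 µg/mL for 1 h at 4 C; score merges 667 nm emission intensity with signal to noise over three replicate slides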
[8] = target: Concanavalin-A (Canavalia ensiformis) (UniProt P02866); test: ConA small-molecule binders, primary screen, artefact control for SMM control protein annotation, biochemical, small-molecule microarray, Alexa647 label, 635 nm (AID 1127); details: ConA-A647 binding fluorescence, higher = more signal;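 also: z combines 667 nm emission intensity with signal-to-noise across three replicate slides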
Chain of Concanavalin-A (Canavalia ensiformis) (P02866 whole entry, looked up): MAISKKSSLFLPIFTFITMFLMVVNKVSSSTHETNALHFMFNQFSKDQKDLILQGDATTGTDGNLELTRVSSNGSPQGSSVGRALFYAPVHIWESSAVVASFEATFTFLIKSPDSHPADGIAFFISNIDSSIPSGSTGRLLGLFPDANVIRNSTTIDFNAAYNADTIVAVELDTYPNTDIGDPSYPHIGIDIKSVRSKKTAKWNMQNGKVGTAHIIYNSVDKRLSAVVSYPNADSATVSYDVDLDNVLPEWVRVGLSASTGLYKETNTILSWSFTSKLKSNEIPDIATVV

[9] = anti-His antibody binders, primary screen, artefact control for SMM control protein annotation, biochemical, small-molecule microarray, 635 nm fluorescence (AID 1128); details: anti-His Alexa647 antibody binding, higher = more signal;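 also: score merges feature fluorescence with signal-to-noise for each printed compound spot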
[10] = system: Human papillomavirus type 1a E7 protein (residues 1-88); test: HPV1a E7 small-molecule binders, primary screen, biochemical, small-molecule microarray, residues 1-88, 635 nm (AID 1129); details: small-molecule microarray binding, fluorescence 635 nm; higher = more signal
[11] = target: Focal adhesion kinase 1 (Homo sapiens) (UniProt Q05397); test: small-molecule microarray binders of FAK, primary screen, biochemical, 635/667 nm fluorescence, BSA, DTT (AID 1130); details: PTK2 binding, 635 nm fluorescence, higher = more signal;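 also: composite of spot emission at 667 nm and signal to noise over triplicate slides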
Chain of Focal adhesion kinase 1 (Homo sapiens) (Q05397 whole entry, looked up): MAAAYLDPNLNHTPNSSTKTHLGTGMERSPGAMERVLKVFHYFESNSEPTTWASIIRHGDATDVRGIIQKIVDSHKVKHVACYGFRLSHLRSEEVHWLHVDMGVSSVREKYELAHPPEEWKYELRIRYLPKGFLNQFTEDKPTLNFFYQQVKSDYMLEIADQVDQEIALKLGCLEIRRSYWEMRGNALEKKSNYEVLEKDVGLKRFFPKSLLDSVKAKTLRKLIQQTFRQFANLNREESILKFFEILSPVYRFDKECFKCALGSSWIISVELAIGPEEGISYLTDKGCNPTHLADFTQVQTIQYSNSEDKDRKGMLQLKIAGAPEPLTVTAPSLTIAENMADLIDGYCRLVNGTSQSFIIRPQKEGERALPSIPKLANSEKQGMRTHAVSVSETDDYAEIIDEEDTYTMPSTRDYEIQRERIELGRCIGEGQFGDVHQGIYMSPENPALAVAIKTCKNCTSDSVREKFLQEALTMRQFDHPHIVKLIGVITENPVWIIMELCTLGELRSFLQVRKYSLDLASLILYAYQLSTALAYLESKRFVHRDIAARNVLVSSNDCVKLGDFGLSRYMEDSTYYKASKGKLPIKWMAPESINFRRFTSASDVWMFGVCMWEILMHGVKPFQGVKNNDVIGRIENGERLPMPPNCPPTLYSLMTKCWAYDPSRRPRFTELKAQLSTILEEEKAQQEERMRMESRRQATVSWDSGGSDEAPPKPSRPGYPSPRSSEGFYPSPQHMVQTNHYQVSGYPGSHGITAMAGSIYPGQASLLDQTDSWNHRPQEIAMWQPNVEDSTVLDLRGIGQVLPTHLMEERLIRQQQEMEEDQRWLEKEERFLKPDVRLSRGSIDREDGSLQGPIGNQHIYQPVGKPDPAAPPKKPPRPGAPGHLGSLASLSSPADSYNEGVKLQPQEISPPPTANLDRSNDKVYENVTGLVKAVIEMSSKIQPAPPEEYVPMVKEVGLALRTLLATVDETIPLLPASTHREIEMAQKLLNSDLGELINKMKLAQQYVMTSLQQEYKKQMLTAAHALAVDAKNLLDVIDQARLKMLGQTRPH

[12] = system: Fibrinogen (Alexa647-labelled); test: fibrinogen binders on compound microarrays, profiling panel, artefact control for SMM control-protein annotation, biochemical, small-molecule microarray, 635/667 nm fluorescence (AID 1131); details: fibrinogen-A647 binding fluorescence, higher = more signal;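 also: z-score merges 667 nm fluorescence with per-spot signal-to-noise over triplicate slides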
[13] = target: Follistatin (Homo sapiens) (UniProt P19883); test: follistatin binders on small-molecule microarrays, primary screen, biochemical, small-molecule microarray, 635/667 nm fluorescence (AID 1132); details: FST binding, 635 nm fluorescence, higher = more signal
Chain of Follistatin (Homo sapiens) (P19883 whole entry, looked up): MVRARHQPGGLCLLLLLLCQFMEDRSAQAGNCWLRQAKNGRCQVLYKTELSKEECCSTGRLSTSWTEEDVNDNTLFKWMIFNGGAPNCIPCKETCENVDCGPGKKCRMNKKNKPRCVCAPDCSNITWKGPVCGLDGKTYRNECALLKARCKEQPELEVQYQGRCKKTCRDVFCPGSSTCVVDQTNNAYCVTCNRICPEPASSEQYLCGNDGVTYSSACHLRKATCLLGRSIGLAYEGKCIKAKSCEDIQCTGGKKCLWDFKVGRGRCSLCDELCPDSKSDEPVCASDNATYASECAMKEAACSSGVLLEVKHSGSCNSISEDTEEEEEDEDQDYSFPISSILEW

[14] = target: Fibroblast growth factor 2 (Homo sapiens) (UniProt P09038); test: FGF2 binders on small-molecule microarrays, primary screen, biochemical, small-molecule microarray, 635/667 nm fluorescence (AID 1133); details: small-molecule microarray binding, FGF2, fluorescence 635/667; higher = more signal
Chain of Fibroblast growth factor 2 (Homo sapiens) (P09038 whole entry, looked up): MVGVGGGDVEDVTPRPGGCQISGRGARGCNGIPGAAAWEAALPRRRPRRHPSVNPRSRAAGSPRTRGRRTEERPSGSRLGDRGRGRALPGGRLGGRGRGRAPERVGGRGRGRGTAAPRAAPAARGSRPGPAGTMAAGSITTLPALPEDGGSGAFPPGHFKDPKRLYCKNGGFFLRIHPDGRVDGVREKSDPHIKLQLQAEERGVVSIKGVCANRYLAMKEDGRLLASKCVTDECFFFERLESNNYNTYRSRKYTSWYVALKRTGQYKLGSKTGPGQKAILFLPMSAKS

[15] = mitochondrial membrane potential change in A549 cells, profiling panel, cell-based, JC-1 fluorescence, basal, 24 h, 100 nL (AID 1138); details: higher = more signal;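 also: A549 lung adenocarcinoma cells under basal conditions with no added stimulus; test concentration not given here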
Lefty1 = Lefty1 binders on small-molecule microarrays, primary screen, biochemical, small-molecule microarray, 635/667 nm fluorescence (AID 1139); details: small-molecule microarray binding, fluorescence 635/667; higher = more signal
[16] = system: wheat germ agglutinin (Triticum aestivum), Alexa647-labelled; test: wheat germ agglutinin binders on compound microarrays, profiling panel, artefact control for SMM control-protein annotation, biochemical, small-molecule microarray, 635/667 nm fluorescence (AID 1140); details: WGA-A647 binding, 635 nm fluorescence, higher = more signal;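 also: score merges 667 nm feature emission with signal to noise over triplicate slides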
[17] = target: Luciferin 4-monooxygenase (Photinus pyralis) (UniProt P08659); test: firefly luciferase enzyme inhibitors, primary screen, biochemical, luminescence, purified enzyme, 2006 set (AID 1141); details: SteadyGlo luminescence, 30 min, higher = more signal, called active from +8 up or from −8 down;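 also: cell-free assay with purified firefly luciferase at 100 ng per well in PBS; test concentration not given here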
Chain of Luciferin 4-monooxygenase (Photinus pyralis) (P08659 whole entry, looked up): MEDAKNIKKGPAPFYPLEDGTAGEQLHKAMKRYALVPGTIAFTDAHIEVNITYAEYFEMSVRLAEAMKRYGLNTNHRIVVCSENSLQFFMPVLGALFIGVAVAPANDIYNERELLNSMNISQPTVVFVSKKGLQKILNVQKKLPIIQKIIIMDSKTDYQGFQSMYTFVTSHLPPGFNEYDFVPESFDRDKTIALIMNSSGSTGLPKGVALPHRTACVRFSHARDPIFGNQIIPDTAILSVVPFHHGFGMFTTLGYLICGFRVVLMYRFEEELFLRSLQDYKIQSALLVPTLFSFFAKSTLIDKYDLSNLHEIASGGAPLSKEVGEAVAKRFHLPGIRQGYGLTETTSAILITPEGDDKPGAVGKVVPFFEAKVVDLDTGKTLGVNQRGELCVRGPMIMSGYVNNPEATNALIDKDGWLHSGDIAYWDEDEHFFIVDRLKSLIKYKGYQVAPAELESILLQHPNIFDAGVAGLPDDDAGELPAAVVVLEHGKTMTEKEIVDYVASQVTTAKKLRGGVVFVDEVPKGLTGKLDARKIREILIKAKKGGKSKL

Row | SMILES | composite z-score (Albumin (Bos taurus)) | composite Z-score [1] | composite z-score [2] | composite z-score [3] | composite z-score [4] | composite z-score [5] | composite z-score [6] | composite z-score (Sam68 (KHDRBS1)) | composite z-score [7] | composite z-score [8] | composite z-score [9] | composite z-score [10] | composite z-score [11] | composite z-score [12] | composite z-score [13] | composite z-score [14] | z-score [15] | composite z-score (Lefty1) | composite z-score [16] | z-score [17]
1 | CO[C@H]1COC(=O)[C@H](Cc2ccccc2)NC(=O)CC=C[C@@H](C)[C@H](OC)COC(=O)CC=C[C@@H]1C | -0.108 | -0.225 (inactive) | 0.0319 | -0.0211 | -0.142 | 0.199 | -0.47 | 0.588 | 0.53 | 0.296 | 0.809 | 0.779 | -0.237 | 0.256 | 0.424 | 0.144 | 1.64 | 0.492 | -0.12 | -1.27 (inactive)
2 | CN1C(=O)C2C=CC(C(O)C3CC=CCC3)N(Nc3ccccc3)C2C1=O (stereo not given) | 0.598 | -0.442 (inactive) | 0.351 | 0.0697 | 0.715 | 2.75 | -0.147 | 1.3 | 0.912 | 0.955 | 0.674 | 1.14 | -0.198 | 0.678 | 1.28 | 0.769 | 0.883 | 1.29 | 1.24 | 0.864 (inactive)
3 | Cc1ccc(N2C(=O)c3ccccc3[C@@H](C(=O)NCc3ccccc3)[C@@H]2c2ccc(CO)cc2)nc1 | -1.29 | -0.816 (inactive) | -0.0328 | -0.0272 | 0.451 | 3.91 | -0.0641 | -0.931 | 0.465 | -1.28 | -0.841 | -1.26 | -0.289 | -1.15 | 1.33 | 0.0049 | 1.35 | -0.114 | -1.19 | -0.635 (inactive)
4 | [N-]=[N+]=NCc1ccccc1[C@H]1OC(c2ccc(OCCCO)cc2)=N[C@@]1(Cc1ccccc1N=[N+]=[N-])C(=O)NCc1ccccc1 | 0.763 | 0.945 (inactive) | 0.286 | 0.0243 | 0.579 | 1.65 | 0.174 | 1.31 | -0.633 | 1.12 | 0.859 | 1.18 | 0.636 | 0.82 | 1.03 | 0.299 | 0.623 | 0.0912 | 1 | -1.17 (inactive)
5 | CC(=O)NCCCC[C@@H]1NC(=O)[C@H]2C[C@@H](C(=O)NCCCCCCN(C)C)[C@@H](c3ccc(O)cc3)N2C1=O | -0.546 | 1.44 (inactive) | 0.029 | -0.0626 | 0.365 | 2.16 | -0.1 | 1.31 | 1.09 | 1.18 | 3.14 | 1.25 | 0.554 | 0.793 | 1.34 | 0.903 | -1.26 | 1.55 | 1.29 | 0.0866 (inactive)
6 | C=CC[C@]1(C(N)=O)N=C(c2ccc(OCCCO)cc2)O[C@H]1c1ccccc1CN=[N+]=[N-] | 1.05 | 0.221 (inactive) | -0.0502 | -0.0785 | 0.856 | 2.69 | 0.623 | 1.11 | -0.63 | 0.885 | 3.2 | 0.928 | 0.409 | 1.01 | 0.653 | -0.373 | 0.766 | -0.484 | 1.43 | -1.47 (inactive)
7 | O=C1OCCC=C[C@H]2OC34C=CCN(Cc5ccccc5)C(=O)[C@H]3N(CCO)C(=O)[C@@H]4C12 (stereo not given in full) | -0.121 | -0.141 (inactive) | -0.0967 | -0.19 | 0.459 | -0.59 | -0.227 | -1.04 | -0.849 | -1.18 | -0.954 | -1.18 | -0.616 | -1.89 | -1.21 | -0.379 | 0.252 | -0.705 | -2.09 | -0.678 (inactive)
8 | CCCCCCc1nc(-c2cc(C)c(OC)c(C)c2)cc2c1[Si](C(C)C)(C(C)C)O[C@H]2c1ccccc1 | -0.0154 | -0.315 (inactive) | -0.194 | -0.0191 | -0.398 | -0.301 | -0.136 | -0.728 | -0.182 | -0.152 | -0.36 | -0.341 | -0.272 | -0.399 | 0.0128 | -0.683 | -0.705 | -0.0906 | -0.372 | 0.844 (inactive)
9 | O=C1O[C@H](c2ccccc2)[C@H](c2ccccc2)N2[C@H]1[C@@H](C(=O)Nc1nc3ccccc3s1)[C@]1(C(=O)Nc3ccc(C#CC4(O)CCCCCC4)cc31)[C@H]2c1ccc(O)cc1 | 0.934 | 0.928 (inactive) | 0.116 | -0.0283 | 0.415 | 2.53 | 0.797 | 1.3 | 0.528 | 1.14 | 1.71 | 1.2 | 0.164 | 1 | 1.29 | 1.31 | -2.35 | 0.666 | 0.856 | -1.27 (inactive)
10 | COc1cc2c(cc1OC)CN(C(=O)[C@@H]1[C@H]3C(=O)O[C@H](c4ccccc4)[C@H](c4ccccc4)N3[C@H](c3ccccc3OCCO)[C@@]13C(=O)Nc1ccccc13)CC2 | 0.665 | -0.316 (inactive) | 0.746 | -0.112 | 0.609 | 0.938 | 1.31 | 1.2 | 0.182 | 0.997 | 2.5 | 1.22 | 0.702 | 0.833 | 0.666 | 0.465 | 0.447 | 0.0595 | 0.849 | -1.38 (inactive)
11 | O=C1c2ccccc2[C@](Cc2ccccc2I)(C(=O)NCC(F)(F)F)[C@H](c2ccc(CO)cc2)N1Cc1ccccc1C(F)(F)F | 0.89 | 0.34 (inactive) | -0.099 | -0.175 | 0.411 | 1.58 | 0.494 | 1.32 | -0.324 | 0.609 | 0.722 | 1.22 | 0.857 | 0.351 | 0.678 | 0.381 | 1.67 | 0.108 | 0.479 | -0.956 (inactive)
12 | COc1ccc(C(=O)Nc2ccc(CN3C(=O)[C@]4(O[C@H](CCn5cc(CCO)nn5)[C@@H]([Si](C)(C)c5ccc(OC)cc5)[C@@H]4C)c4ccccc43)cc2)cc1 | -0.343 | -0.213 (inactive) | 0.391 | -0.0649 | 0.697 | 0.88 | -0.153 | 1.32 | 0.276 | 1.15 | 0.748 | 1.13 | 0.203 | 0.92 | 0.867 | 1.57 | 1.14 | 0.426 | 0.798 | -1.26 (inactive)
13 | CC[C@H]1C2=C3C(CC[C@H]4C(OC)OC[C@](C)([C@@H]34)N(C(=O)OC(C)(C)C)C2)C(CO)C1CO (stereo not given in full) | 1.05 | 0.067 (inactive) | 0.619 | 0.437 | 0.486 | 3.15 | 0.903 | 1.29 | -0.656 | 1.16 | 2.26 | 1.18 | 1.47 | 0.43 | 0.579 | -0.468 | 1.16 | -0.181 | 1.06 | 0.16 (inactive)
14 | C=CCNC(=O)[C@H]1[C@@H]2C(=O)O[C@@H](c3ccccc3)[C@@H](c3ccccc3)N2[C@@H](c2ccccc2OCCO)[C@]12C(=O)N(C(=O)OCCOC)c1ccc(C#CCC(C(=O)OC)C(=O)OC)cc12 | 0.255 | 1.06 (inactive) | -0.0448 | -0.0829 | 0.634 | 2.13 | 0.689 | 1.3 | -0.052 | 1.12 | 2.1 | 1.2 | 0.751 | 0.709 | 1.24 | 1.06 | -1.18 | 0.779 | 1.08 | -0.509 (inactive)
15 | CC/C=C/C(=O)N(C[C@@H]1CCCO1)[C@@H]1CC(C(=O)NCCO)=C[C@H](Oc2c(I)cc(CO)cc2OC)[C@H]1O | 0.74 | 0.465 (inactive) | 0.0208 | -0.103 | 0.721 | 1.42 | 0.739 | 0.787 | -0.355 | -0.629 | 0.224 | 0.164 | 0.303 | 0.217 | -0.227 | -0.273 | 1.91 | 0.0903 | 0.701 | -1.47 (inactive)
16 | C=CCc1cccc([C@H]2N[C@H](C(=O)O)CC[C@@H]2C)c1 | -0.595 | -0.149 (inactive) | -0.122 | -0.157 | 0.0666 | -0.31 | -0.27 | 0.538 | 0.843 | 0.0607 | 0.7 | 0.297 | 1.34 | 0.172 | 0.648 | 0.972 | 0.809 | 0.825 | -0.173 | -0.42 (inactive)
17 | O=C(CS)NCCCCCCNC(=O)[C@@H]1C[C@@H]2C(=O)N[C@@H](Cc3ccccc3)C(=O)N2[C@@H]1c1ccc(O)cc1 | -0.318 | 1.1 (inactive) | -0.128 | -0.168 | 0.636 | 2.87 | 1.47 | 1.28 | 0.976 | 0.938 | 2.75 | 1.24 | 0.874 | 0.255 | 1.38 | 1.73 | -1.39 | 1.48 | 0.072 | -0.663 (inactive)
